# Rows were chosen to be rich in hits. Some 4% of all compounds tested hit in one or more screens of this group.
# GBA mod = alters purified human glucocerebrosidase activity | P04062 | purified enzyme, resorufin glucoside fluorescence (screen aimed at inhibitors), 20 min | Potency, µM | actives 1.1% (n = 48,000); in the data active = potency below about 15 µM; inconclusive = mostly about 16 µM to 33 µM;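 note: the screen sought inhibitors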
#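 Normal human glucocerebrosidase (0.2 nM final) was assayed with resorufin β-D-glucopyranoside (30 uM final) in 50mM citric acid/KH2PO4, 10mM sodium taurocholate, 0.01% tween-20, pH 5.9. Compounds were titrated; fluorescence (Ex 548, Em 600) read after 20 min at RT.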
# PK Bst = modulators of Bacillus stearothermophilus pyruvate kinase; purified pyruvate kinase, luminescence ATP production; ribose 5-phosphate activator present at AC10; actives 1.2% (n = 51,000); Potency, µM; AID 361; in the data active = potency below about 11 µM; inconclusive = mostly about 12 µM to 25 µM;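 the screen sought inhibitors and activators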;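 note: scaled between full activation by ribose 5 phosphate and full inhibition by luteolin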
# TSHR ag = TSH receptor (human) agonism. P16473. actives 0.48% (n = 73,000). Potency, µM (doses to about 57.1 µM), for the others: at the highest dose activation, hits mostly activators. HEK293-CNG-TSHR cells (CNG channel as cAMP sensor), membrane potential dye, cAMP; active = well fitted activation curve with a large enough effect in the main read-out, with a control signal flat, not every such curve was filed as active; inconclusive = small, poorly fitted or top-dose-only effect, or a change in a side signal; inactive = no such curve, though single readings can be large or run the other way; % of control where 0% means no effect;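 note: the control signal comes from parental cells without the receptor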
# Target sequence (P16473 whole entry, looked up): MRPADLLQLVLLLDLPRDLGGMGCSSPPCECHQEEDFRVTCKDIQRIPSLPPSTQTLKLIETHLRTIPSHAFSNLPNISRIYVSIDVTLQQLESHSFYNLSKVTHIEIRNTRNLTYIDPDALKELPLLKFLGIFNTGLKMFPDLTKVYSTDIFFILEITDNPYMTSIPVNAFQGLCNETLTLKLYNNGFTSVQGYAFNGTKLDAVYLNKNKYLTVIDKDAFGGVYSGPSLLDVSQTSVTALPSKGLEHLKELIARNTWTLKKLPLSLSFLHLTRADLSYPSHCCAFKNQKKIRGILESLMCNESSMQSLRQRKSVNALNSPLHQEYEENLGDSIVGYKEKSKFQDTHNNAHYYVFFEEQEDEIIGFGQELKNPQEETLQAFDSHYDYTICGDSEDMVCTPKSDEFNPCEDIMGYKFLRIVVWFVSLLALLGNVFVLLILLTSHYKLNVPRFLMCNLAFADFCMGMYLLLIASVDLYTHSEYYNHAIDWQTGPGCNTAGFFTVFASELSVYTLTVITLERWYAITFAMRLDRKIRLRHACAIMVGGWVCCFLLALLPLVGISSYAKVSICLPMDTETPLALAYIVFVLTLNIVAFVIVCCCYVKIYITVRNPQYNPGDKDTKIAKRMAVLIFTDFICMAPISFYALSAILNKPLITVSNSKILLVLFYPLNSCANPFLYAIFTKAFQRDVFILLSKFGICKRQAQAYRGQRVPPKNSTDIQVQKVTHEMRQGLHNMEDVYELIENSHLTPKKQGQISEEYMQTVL
#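 HEK 293 cells stably expressing TSHR and a modified CNG channel, with CNG-only parental cells as counterscreen, were preloaded 60 min at room temperature with membrane potential dye containing 100 uM RO 20-1724. Compound exposure was 30 min, and depolarization was read as fluorescence at 590 nm.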
# HEK293 cAMP cs = counter-screen for TSHR agonists: cAMP increase in parental HEK293 | parental HEK293 CNG cAMP sensor, membrane potential fluorescence | Potency, µM (highest dose often 57.1 µM), inactives show at the top dose activation, actives largely listed as activators | actives 2.5% (n = 73,000); active = well fitted activation curve with a large enough effect; inconclusive = small, poorly fitted or top-dose-only effect; inactive = no such curve, though single readings can be large or run the other way; note: % of control where 0% means no effect; nearly all actives have a fitted effect of over 55% in size
#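 Parental HEK 293 cells stably expressing a cAMP-gated CNG channel were loaded with membrane potential dye containing 100 uM RO 20-1724 for 60 min. Compound added for 30 min; depolarization read as fluorescence intensity at 590 nm.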
# Active calls of the source: *; i = inactive; ? = inconclusive; nt = not tested or not shown; [ ] = dose if it differs, or a comment. Potency is the fitted concentration of half-maximal effect.
SMILES,GBA mod,PK Bst,TSHR ag,HEK293 cAMP cs
O=C(O)[C@@H]1[C@@H](C(=O)NCc2cccnc2)[C@@H]2C=C[C@@H]1O2,nt,nt,0%[11.4 µM],0%[11.4 µM]
O=C1NC(c2ccccc2)C(C(=O)c2cccs2)C(O)(C(F)(F)F)N1 (stereo unspecified),>77,>57,9%,-1%
COc1ccc(OC)c2[nH]c(=O)c(CCNS(=O)(=O)c3ccc(C)cc3)cc12,>77,2.3*,19%,27%
O=C(Oc1ccc(OC(=O)N2CCOCC2)cc1)c1ccccc1,8*,>57,-6%,0%
Oc1cccc(Nc2nc(NCC3CCCO3)c3ccccc3n2)c1 (stereo unspecified),7.6*,nt,?,?
Cc1ccc(-c2cc(-c3cccc(F)c3)n[nH]2)c(O)c1,>77,11*,-11%,-6%
Cc1ccc(S(=O)(=O)N2CCN(C(=O)CN3CCc4ccccc4C3)CC2)cc1,>77,>57,?,10µM*
COc1ccc(CNC(=O)C(OC(C)=O)c2ccccn2)cc1 (stereo unspecified),>77,>57,?,7.9µM*
CCCc1noc2c1/C(=N\O)CC(CC(C)SCC)C2 (stereo unspecified),nt,nt,25µM*,16%
COC(=O)C/C=C\[C@@H](C)[C@@H](/C=N\O[C@@H](C)c1cn([C@H]2COC[C@H]2O)nn1)OC,nt,nt,3%[11.4 µM],-2%[11.4 µM]
Cc1nc(CC(=O)Nc2nc(C(C)(C)C)cs2)cs1,>77,>11,6%,11%
O=C(NC1=NCCS1)c1ccc2c(c1)C(=O)N(Cc1ccco1)C2=O,>77,>57,24%,0%
O=c1[nH]c(N2CCc3ccccc3C2)nc2c1CCCC2,4.6*,>57,-6%,3%
O=C1C(=O)c2ccccc2C(O)=C1Cc1ccccc1,nt,nt,2%[11.4 µM],-5%[11.4 µM]
COCCNC(=O)c1ccc(-n2c(=O)c(=O)[nH]c3ccccc32)cc1,nt,nt,0%,9%
Cn1cccc1C(=O)N1CCC[C@@]2(CCN(Cc3cc(C(F)(F)F)cc(C(F)(F)F)c3)C2)C1,nt,nt,?,13µM*
CCC/C=C(\CCC)C(NC(=O)c1ccc(C(F)(F)F)cc1)c1ccccc1 (stereo unspecified),nt,nt,?,16µM*
Cn1c(C(=O)N2CCCC(C(=O)NCCCSC3CCCCC3)C2)cc2sccc21 (stereo unspecified),i,>57,?,?
CCc1cc2c(=O)c(-c3ccc4c(c3)OCCO4)coc2cc1OC(=O)c1ccco1,>77,i,?,?
CCN(CCO)Cc1cc(=O)oc2c(C)c(C)ccc12,>77,>57,10%,14%
CN(C)CCCNC(=O)c1ccc(Cc2nc3ccccc3[nH]2)cc1,nt,nt,-7%,-8%
Cn1c([N+](=O)[O-])cnc1CN1CCN(CCO)CC1,nt,nt,1%[11.4 µM],1%[11.4 µM]
CCCn1c(-c2ccc(F)cc2)nc2c(NCC(C)(C)CN(C)C)nc(C)nc21,nt,nt,?,25µM*
O=C(c1ccco1)N1CCC2(CC1)CN(Cc1cc(C(F)(F)F)cc(C(F)(F)F)c1)C2,nt,nt,?,16µM*
CCOC(=O)c1ccccc1NC(=O)c1ccccc1SC,>77,>57,?,?
SMILES,GBA mod,PK Bst,TSHR ag,HEK293 cAMP cs
COc1ccc(Oc2ncc3nc(C)c(=O)n(Cc4cccc(OC)c4)c3n2)cc1,nt,nt,?,25µM*
COc1ccc(C(=O)NC2CCN(S(=O)(=O)Cc3ccccc3)CC2)c(OC)c1,>77,>57,?,10µM*
Fc1ccc(-c2nnc(NC3=NCCCCC3)o2)cc1,>77,4.5*,-7%,-2%
Cc1oc(-c2ccccc2F)nc1CS(=O)(=O)CC(=O)N1CCN(Cc2ccccc2)CC1,nt,nt,nt,20%
COC(=O)c1ccc(NS(=O)(=O)c2ccc3c(c2)oc(=O)n3C)cc1,nt,nt,?,1.3µM*
O=C(O)c1cc2ccccc2c(S(=O)(=O)O)c1O,nt,nt,6%[11.4 µM],2%[11.4 µM]
CC(=O)O[C@H]1CC[C@]2(C)C(=CC[C@H]3[C@H]4C[C@H]5O[C@]6(CC[C@H](C)CN6)[C@H](C)[C@@H]5[C@]4(C)CC[C@@H]32)C1,nt,nt,4%[11.4 µM],-8%[11.4 µM]
CC(C)CC(=O)Nc1ccc(-c2cn3ccsc3n2)cc1,nt,2.7*,-12%,-4%
Cn1c(N2CCOCC2)nc(-c2ccccc2)c1-c1ccccc1,8.6*,>57,nt,7%
COCCn1c(=S)[nH]c2cc(C(=O)N3CCN(Cc4ccc5c(c4)OCO5)CC3)ccc2c1=O,>77,>57,16%,27%
FC(F)(F)c1cc(CO[C@@H]2CCCN[C@H]2c2ccccc2)cc(C(F)(F)F)c1,nt,nt,nt,22%
COc1ccc2oc(=O)c(NC(=O)C3CCCCC3)cc2c1,5.2*,>57,7%,18%
Cc1ccccc1Cc1c(C)nc2c(C(=O)N3CCN(Cc4ccc5c(c4)OCO5)CC3)cnn2c1C,>77,>57,?,20µM*
CCC(C)C1C(C#N)=C(N)Oc2n[nH]c(C)c21 (stereo unspecified),nt,nt,-7%,15%
COc1ccccc1CCn1c(=O)c(-c2ccccc2)nc2cncnc21,nt,nt,?,4µM*
COc1ccccc1N1CCN(C(c2ccc(C)cc2)c2nnnn2C(C)C)CC1 (stereo unspecified),>77,>57,?,16µM*
N[C@H](CCCC(=O)O)C(=O)O,nt,nt,nt,-3%
Cc1c(NC(=O)CN2C(=O)c3ccccc3S2(=O)=O)c(=O)n(-c2ccccc2)n1C,>77,>57,0%,-1%
Cc1ccc(Cn2nnc3c(=O)n(Cc4cc(C)ccc4C)cnc32)cc1,>77,>57,?,3.2µM*
c1ccc(CN2COc3c(ccc4c5c(ccc34)CN(Cc3ccccc3)CO5)C2)cc1,nt,nt,4%[11.4 µM],-6%[11.4 µM]
CC(C)(C)n1nnnc1C(c1ccccc1F)N(Cc1ccco1)CC1CCCO1 (stereo unspecified),>77,>57,?,13µM*
COCCn1c(=O)c(CCc2ccccc2)nc2cnc(Oc3ccccc3)nc21,nt,nt,?,25µM*
CC1=C/C(=N/O)C([C@H]2C=C(C)CC(C)(C)[C@@H]2O)C(C)(C)C1 (stereo partly specified),nt,nt,7%[11.4 µM],2%[11.4 µM]
CN(C)CC(C)(C)CNC(=O)c1ccc(-n2c(=O)c(=O)[nH]c3ccccc32)cc1,nt,nt,10%,-19%
N#CCCn1cc(C(CC(=O)c2ccccc2)C(=O)O)c2ccccc21 (stereo unspecified),>77,>57,11%,4%
SMILES,GBA mod,PK Bst,TSHR ag,HEK293 cAMP cs
CSCc1nnc(NC(=O)c2ccc(S(=O)(=O)N(CC(C)C)CC(C)C)cc2)o1,6.8*,>57,?,?
CCC(C)(C)NC(=O)C(c1cccn1C)N(Cc1ccccc1)C(=O)Cn1nnc2ccccc21 (stereo unspecified),>77,>57,?,10µM*
CN(C)C[C@H]1CCC2=C(C1=O)C(c1ccc(Cl)c(Cl)c1)C1=C(CC[C@H](CN(C)C)C1=O)O2,nt,nt,8%[11.4 µM],9%[11.4 µM]
O=C(NC1=NCCS1)NC12CC3CC(CC(C3)C1)C2,14*,>57,-20%,-16%
O=C(O)C1C(C(=O)O)C(C(=O)O)C1C(=O)O (stereo unspecified),nt,nt,-10%[11.4 µM],3%[11.4 µM]
O=C(NCc1ccc2c(c1)OCO2)c1nn(-c2ccccc2)c(=O)c2ccccc12,>77,>57,?,25µM*
O=C(CN1C2=NCCCN2c2ccccc21)c1ccc(Br)s1,6.6*,>57,17%,23%
COC(=O)c1ccc(COC(=O)C23CC4CC(CC(O)(C4)C2)C3)o1,>77,>57,25µM*,7%
COc1ccc(NC(=O)C2CCCN(S(=O)(=O)c3ccc(C)cc3)C2)cc1OC (stereo unspecified),>77,5.4*,-2%,-7%
O=C1c2ccccc2-c2ccc(N(Cc3ccc(Br)cc3)Cc3ccc(Br)cc3)cc21,nt,nt,4%[11.4 µM],14%[11.4 µM]
Cc1nc2cnc(OCc3ccccc3)nc2n(CCc2ccccc2)c1=O,nt,nt,?,10µM*
O=C(O)CCSc1nc2ccccc2n1CCOc1ccccc1,nt,nt,8%,25%
